In PubChem BioAssay AID1159580 (chemical genetic matrix, 2015):
The campaign covered roughly 5,500 compounds. About 2,000 (36%) were called active. Another 18% or so got no clear call; they are omitted. Rule as the data show it: active = normalized growth mostly below about 0.91 (no sharp cut-off); inconclusive = no clear call, values can overlap the other calls; inactive = mostly above about 0.92. This is one part of the list.

Experiment: chemical genetic growth profiling, strain panel (AID 1159580);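 also: tested at 20 µM; growth read once vehicle control cultures reached saturation at 30 °C; 1 = growth at the plate median or of vehicle wells; lower values mean less growth of the strain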
Settings: S. cerevisiae deletion strains, growth OD

Measured: normalized growth

O=C(O)c1cc(=O)c(O)c2c(O)c(O)c(O)cc2c1
inactive: locus YDL005C, strain med2, hits give low values 0.953 | locus YGL227W, strain vid30, hits give low values 0.944 | locus YKR091W, strain srl3, hits give low values 0.934 | locus YMR125W, strain sto1, hits give low values 0.89
active: locus YAL021C, strain ccr4, hits give low values 0.0892 | locus YAL026C, strain drs2, hits give low values 0.216 | locus YAL030W, strain snc1, hits give low values 0.757 | locus YBL061C, strain skt5, hits give low values 0.639 | locus YBR009C, strain hhf1, hits give low values 0.694 | locus YBR023C, strain chs3, hits give low values 0.549 | locus YBR171W, strain sec66, hits give low values 0.812 | locus YBR231C, strain swc5, hits give low values 0.483 | locus YBR279W, strain paf1, hits give low values 0.754 | locus YCL011C, strain gbp2, hits give low values 0.72 | locus YCL016C, strain dcc1, hits give low values 0.809 | locus YCL061C, strain MRC1, hits give low values 0.651 | locus YCL069W, strain vba3, hits give low values 0.69 | locus YCR088W, strain abp1, hits give low values 0.707 | locus YDL040C, strain nat1, hits give low values 0.906 | locus YDR001C, strain nth1, hits give low values 0.846 | locus YDR069C, strain doa4, hits give low values 0.161 | locus YDR137W, strain rgp1, hits give low values 0.142 | locus YDR159W, strain sac3, hits give low values 0.134 | locus YDR195W, strain ref2 0.481 | locus YDR297W, strain sur2, hits give low values 0.729 | locus YDR334W, strain swr1, hits give low values 0.353 | locus YDR335W, strain msn5, hits give low values 0.128 | locus YDR392W, strain spt3, hits give low values 0.708 | locus YEL003W, strain gim4, hits give low values 0.511 | locus YEL037C, strain rad23, hits give low values 0.552 | locus YEL061C, strain CIN8 (second series), hits give low values 0.756 | locus YER015W, strain faa2, hits give low values 0.488 | locus YER016W, strain bim1, hits give low values 0.84 | locus YER111C, strain swi4, hits give low values 0.14 | locus YER155C, strain BEM2 (second series), hits give low values 0.432 | locus YFR010W, strain ubp6, hits give low values 0.374 | locus YGL167C, strain pmr1, hits give low values 0.558 | locus YGL173C, strain kem1, hits give low values 0.352 | locus YGL240W, strain doc1, hits give low values 0.869 | locus YGL253W, strain hxk2, hits give low values 0.545 | locus YHR013C, strain ard1, hits give low values 0.546 | locus YHR027C, strain rpn1, hits give low values 0.422 | locus YHR030C, strain SLT2, hits give low values 0.581 | locus YHR079C, strain IRE1, hits give low values 0.546 | locus YHR142W, strain chs7, hits give low values 0.363 | locus YJL092W, strain hpr5, hits give low values 0.728 | locus YJL095W, strain BCK1 (second series), hits give low values 0.604 | locus YJL095W, strain BCK1, hits give low values 0.575 | locus YJL115W, strain asf1, hits give low values 0.771 | locus YJL129C, strain trk1, hits give low values 0.235 | locus YJL154C, strain vps35, hits give low values 0.768 | locus YJL164C, strain tpk1, hits give low values 0.666 | locus YJL166W, strain qcr8, hits give low values 0.743 | locus YJL187C, strain SWE1, hits give low values 0.737 | locus YJR066W, strain TOR1, hits give low values 0.312 | locus YKL160W, strain elf1, hits give low values 0.777 | locus YKR026C, strain gcn3, hits give low values 0.854 | locus YLL001W, strain dnm1, hits give low values 0.548 | locus YLL026W, hits give low values 0.804 | locus YLL041C, strain sdh2, hits give low values 0.897 | locus YLR027C, strain aat2, hits give low values 0.718 | locus YLR113W, strain HOG1, hits give low values 0.525 | locus YLR221C, strain rsa3, hits give low values 0.685 | locus YLR258W, strain gsy2, hits give low values 0.787 | locus YLR262C, strain YPT6 (second series), hits give low values 0.483 | locus YLR320W, strain mms22, hits give low values 0.56 | locus YLR342W, strain FKS1, hits give low values 0.538 | locus YLR357W, strain rsc2, hits give low values 0.593 | locus YLR370C, strain arc18, hits give low values 0.347 | locus YLR384C, strain iki3, hits give low values 0.642 | locus YML120C, strain ndi1, hits give low values 0.193 | locus YMR058W, strain fet3, hits give low values 0.275 | locus YMR129W, hits give low values 0.815 | locus YMR205C, strain PFK2, hits give low values 0.547 | locus YMR231W, strain pep5, hits give low values 0.169 | locus YNL071W, strain lat1, hits give low values 0.873 | locus YNL183C, strain NPR1, hits give low values 0.243 | locus YNL209W, strain ssb2, hits give low values 0.273 | locus YNL248C, strain rpa49, hits give low values 0.725 | locus YNL322C, strain KRE1 (second series), hits give low values 0.208 | locus YNR049C, strain mso1, hits give low values 0.79 | locus YOR001W, strain rrp6, hits give low values 0.544 | locus YOR070C, strain gyp1, hits give low values 0.849 | locus YOR080W, strain dia2, hits give low values 0.387 | locus YOR083W, strain WHI5, hits give low values 0.645 | locus YOR106W, strain vam3, hits give low values 0.295 | locus YOR231W, strain MKK1, hits give low values 0.615 | locus YOR265W, strain rbl2, hits give low values 0.771 | locus YOR270C, strain vph1, hits give low values 0.198 | locus YOR290C, strain snf2, hits give low values 0.0962 | locus YPL051W, strain arl3, hits give low values 0.465 | locus YPL078C, strain atp4, hits give low values 0.124 | locus YPL106C, strain sse1, hits give low values 0.723 | locus YPL240C, strain hsp82, hits give low values 0.872 | locus YPL256C, strain CLN2, hits give low values 0.567
